# Whole data set: some 110,000 compounds, median “z-score” near -0.1, cut for the highest 2% near 2. The list comes from a sample in which the highest values are over-represented; it also holds similar structures and randomly drawn compounds. Active and inactive are the calls of the source.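 Rule for the calls: active = z-score in the third read window above 3 or below -3; inactive = the rest.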
# Target: Metabotropic glutamate receptor 8 (Rattus norvegicus) (UniProt P70579)
# Experiment: mGluR8 Gi/Go-coupled signaling modulation – cell-based, rat, thallium flux, HTS, primary screen (AID 488969)
# Settings: HEK293 rat mGluR8, GIRK (G protein-gated inwardly rectifying potassium channel) thallium flux, FluoZin2; at 10 µM; stronger effect = higher value; submaximal glutamate (EC20) added with thallium
# Metabotropic glutamate receptor 8 (Rattus norvegicus), sequence (P70579 whole entry, looked up): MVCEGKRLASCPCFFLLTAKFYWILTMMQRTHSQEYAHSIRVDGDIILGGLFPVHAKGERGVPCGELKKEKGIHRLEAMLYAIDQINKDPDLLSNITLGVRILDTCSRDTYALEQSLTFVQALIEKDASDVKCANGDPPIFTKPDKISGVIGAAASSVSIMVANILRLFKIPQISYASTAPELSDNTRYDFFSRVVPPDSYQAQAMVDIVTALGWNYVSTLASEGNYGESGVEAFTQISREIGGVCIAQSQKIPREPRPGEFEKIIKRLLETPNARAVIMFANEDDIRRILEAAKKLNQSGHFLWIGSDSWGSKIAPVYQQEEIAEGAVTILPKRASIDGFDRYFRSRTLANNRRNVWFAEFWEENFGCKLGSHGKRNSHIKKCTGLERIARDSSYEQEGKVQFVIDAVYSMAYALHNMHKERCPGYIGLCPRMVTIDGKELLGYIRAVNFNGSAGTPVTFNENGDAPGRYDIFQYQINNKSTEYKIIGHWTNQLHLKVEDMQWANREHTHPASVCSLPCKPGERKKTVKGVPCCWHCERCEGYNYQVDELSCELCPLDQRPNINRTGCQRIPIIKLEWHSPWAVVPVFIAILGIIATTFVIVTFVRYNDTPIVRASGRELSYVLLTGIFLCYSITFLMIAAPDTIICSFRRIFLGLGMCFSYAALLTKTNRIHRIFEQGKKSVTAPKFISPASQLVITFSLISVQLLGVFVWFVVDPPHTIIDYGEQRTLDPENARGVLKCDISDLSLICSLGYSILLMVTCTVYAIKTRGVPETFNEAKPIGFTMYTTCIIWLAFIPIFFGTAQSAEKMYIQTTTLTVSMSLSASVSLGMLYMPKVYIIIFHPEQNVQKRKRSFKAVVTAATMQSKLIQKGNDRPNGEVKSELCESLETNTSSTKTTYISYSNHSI
row,SMILES,z-score
1,Cc1cc(C)c(C)c(S(=O)(=O)NCc2ccc(C(=O)N3CCCCC3)cc2)c1C,0.249
2,C=CCNC(=S)NNC(=O)c1cccc(Br)c1,-0.0521
3,O=C(Nc1ccc2c(c1)OCCO2)C1CCN(c2cnccn2)CC1,2.51
4,Cc1noc(/C=C/N(C)C)c1S(=O)(=O)N1CCCC(C(=O)NCCC2=CCCCC2)C1 (configuration not stated),-0.237
5,CCn1c(NC(=O)Nc2cccc(C)c2C)cc2sccc21,3.12 (active)
6,CC(=O)Nc1ccc(S(=O)(=O)NCCC(=O)Nc2ccc(C)c(Cl)c2)cc1,-0.0921
7,Cc1ccc(C(=O)NNC(=S)NC(=O)c2ccc(Cl)cc2Cl)cc1,2.02
8,COC(=O)C(C)Sc1nnc(Cc2cc(=O)[nH]c(=O)[nH]2)n1-c1ccc(OC)cc1 (configuration not stated),0.194
9,S=c1[nH]nc(C2CCCCC2)n1/N=C/c1cccs1,2.48
10,CCc1nnc(NC(=O)c2cc(S(=O)(=O)N3CCN(c4ccccc4)CC3)ccc2Cl)s1,-0.438
11,Cc1onc(-c2ccccc2)c1C(=O)Nc1cccc2nsnc12,-0.396
12,Oc1[nH]c2c(Cl)cc(Cl)cc2c1N=NC(=S)NCC1CCCO1 (configuration not stated),7.5 (active)
13,Cc1ccc(SCc2nc3ccccc3[nH]2)cc1,-0.0609
14,CC(C)COP(=O)(c1ccc(N(C)C)cc1)C(O)c1ccccn1 (configuration not stated),0.147
15,CCCS(=O)(=O)NCc1cn2c(C)csc2n1,2.02
16,CCC/C=N/NC(=O)c1[nH]c2c([N+](=O)[O-])cccc2c1C,2.02
17,CSc1nc(Sc2cccc(Cl)c2)c2ccccc2n1,0.093
18,O=[N+]([O-])c1ccc(COc2cccc(CNc3ccc(Br)cc3)c2)cc1,0.133
19,Cc1ccc(-c2ccc(/C=N/NC(=S)Nc3ccccc3)o2)cc1[N+](=O)[O-],0.442

row,SMILES,z-score
1,Cc1cc(NC(=O)COc2ccccc2)n(-c2ccccc2)n1,-0.119
2,CCCOc1c(OC)cc(Cl)cc1C1NC(=O)NC(C)=C1C(=O)NCc1ccccc1 (configuration not stated),-0.431
3,COc1ccccc1N1CCN(C(=O)c2ccc(CN3CCc4ccccc4C3)cc2)CC1,-0.0526
4,CCCC(=O)Nc1cc(-c2nnc(OC)c3ccccc23)ccc1N1CCOCC1,-0.445
5,O=C(c1ccccc1)n1nc(-c2ccccc2)nc1NCc1ccco1,0.149
6,O=C(CCSc1nc(-c2ccc3c(c2)OCO3)cc(C(F)(F)F)n1)NCc1ccco1,0.587
7,COC(=O)NCc1ccc(S(=O)(=O)N2CCOCC2)cc1,0.235
8,Cc1cc(/C=C2/NC(=O)NC2=O)c(C)n1-c1ccccn1,-0.389
9,O=C(NCC1CCCO1)C(c1ccc(F)cc1)N(Cc1ccc(F)cc1)C(=O)Cn1nnc(-c2cccs2)n1 (configuration not stated),2.46
10,CCN(CC)S(=O)(=O)c1ccc(NC(=O)COC(=O)c2ccc(-n3nc(C)cc3C)cc2)cc1,0.0126
11,CC(=O)Nc1nc(-c2ccccc2)c(-c2ccccc2)o1,-0.185
12,COc1ccc(CNC(=S)Nc2cccc(C)c2C)cc1,-0.341
13,CCn1c(=O)n(CC)c2cc([N+](=O)[O-])ccc21,-0.0668
14,S=c1[nH]nc(-c2ccc(Br)o2)n1Cc1ccccc1,3.42 (active)
15,O=C1CCC(/C=C/c2ccccc2)=NN1Cc1ccccc1Cl,-0.293
16,Cc1ccc(/C([O-])=C(/C(=S)NCc2ccco2)[n+]2ccccc2)cc1,-0.112
17,CCc1ccccc1NC(=O)CSc1nc2n[nH]c(C)c2c(=N)n1-c1cccc(OC)c1,0.747
18,O=C1CCSc2ccc(Cl)cc2N1Cc1ccccc1,-0.321
19,CCCSc1nn2c(=O)c3ccccc3nc2s1,-0.252

row,SMILES,z-score
1,CCC(=O)Nc1cccc(NC(=S)NC(=O)c2ccc(Cl)cc2Cl)c1,0.0528
2,O=C(O)Cn1c(SCc2cccc3ccccc23)nc2ccccc21,1.11
3,CC/C(=N\NC(=S)Nc1ccc(OC)cc1)c1ccc(OC(F)F)cc1,7.5 (active)
4,O=C(COc1ccc(Br)cc1Cl)NC(=O)NCc1ccccc1,0.301
5,COC(=O)c1cc(=O)n(CCc2ccc(OC)c(OC)c2)c(=Nc2ccc(F)c(Cl)c2)s1,0.363
6,CCC(CC)c1nnc(NC(=O)c2ccc3ccccc3n2)s1,11.4 (active)
7,CC(C)CNS(=O)(=O)c1ccc(S(=O)(=O)NC2CCOC(C)(C)C2)cc1 (configuration not stated),-0.235
8,Cc1ccc(C(=O)NCCCn2ccnc2)cc1[N+](=O)[O-],0.161
9,Cc1cc(C)nc(-n2nc(C)cc2Nc2ccccc2)n1,-0.115
10,CC(C)n1c(CCC(=O)O)ccc1-c1ccccc1,2.11
11,Cc1cc(C(=O)COc2nncc3ccccc23)c(C)n1C,0.0547
12,CC(C)(C)C(=O)Nc1cccc(C(=O)c2cccc(NC(=O)C(C)(C)C)c2)c1,-0.249
13,CCOc1ccccc1N(CC(=O)Nc1ccccc1C(=O)O)S(C)(=O)=O,0.403
14,CCC(C)(C(=O)NC1CCCCC1)N(C(=O)c1ccccn1)c1ccc(C)cc1 (configuration not stated),-0.103
15,O=C(NNC(=S)NC1CCCCC1)c1sc2ccccc2c1Cl,-0.163
16,CC(=O)c1cccc(NC(=S)NC(=O)c2ccccc2)c1,1.63
17,Cc1cc(N2CCOCC2)nc2ccc(NC(=O)CCC(=O)N3CCCCC3)cc12,-0.00221
18,Cc1cccc(-n2c(SCC(=O)Nc3ncc(Cl)cc3Cl)nc3ccccc32)c1,-0.585
19,CC(C)(C)NS(=O)(=O)c1ccc(NS(C)(=O)=O)cc1,-0.0947

# Reference: PubChem BioAssay AID488969 (Vanderbilt High Throughput Screening Facility, 2010)
